The campaign covered roughly 2,000 compounds. About 15 (0.8%) showed an effect of 50% or more. What follows is part of a selection rich in strong results, with near analogues and random picks from the rest.
system: Balamuthia mandrillaris (ATCC PRA-291) trophozoites, axenic culture; experiment: primary screen, percent inhibition; higher = more effect of the substance; details: 20 µM;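 note: 0% = vehicle wells and 100% = lysate wells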
Description: Screening of a clinically approved library of compounds, compiled by the Small Molecule Discovery Center (SMDC) at the UCSF, was completed at 20 µM in 0.2% DMSO. All 2,177 drugs in the library were stored as 10 mM stocks dissolved in 100% DMSO (Sigma-Aldrich) at −20°C. B. mandrillaris amoebae were resuspended in axenic medium and distributed into opaque 384-well plates (Corning) at a density of 3,000 amoebae per well using a BioMek NX liquid handler. Negative-control wells were treated with vehicle only (0.2% DMSO in axenic medium), and positive-control wells simulating total destruction of amoebae were seeded with amoeba lysate generated by 3 consecutive freeze-thaw cycles. Following 72 h of incubation, 30 µl of CellTiter Glo reagent (CTG; Promega) was added to each well. The luminescence was measured with a Promega GloMax-Multi+ plate reader at 2, 4, and 8 h after CTG addition. […] The B-score, representing a plate-based statistical approach for correcting row, column, and edge effects, was also calculated for each compound in the library (75).

| SMILES | % Inhibition [%] |
| --- | --- |
| O=C(O)C1CSCN1 (centres unmarked) | 29 |
| Cc1nnc2n1-c1ccc(Cl)cc1C(c1ccccc1)=NC2 | -8.66 |
| Clc1ccc(C(Cn2ccnc2)OCc2ccsc2Cl)c(Cl)c1 (centres unmarked) [735884-L3] | 5.23 |
| CO[C@H]1/C=C/O[C@@]2(C)Oc3c(C)c(O)c4c(O)c(c(/C=N\N5CCN(C)CC5)c(O)c4c3C2=O)NC(=O)/C(C)=C\C=C\C(C)[C@H](O)[C@@H](C)[C@@H](O)[C@@H](C)[C@@H](OC(C)=O)[C@@H]1C (some centres unmarked) | 30.6 |
| CC(=O)/N=c1\sc(S(N)(=O)=O)nn1C | 11.1 |
| CC1OC1P(=O)(O)O (centres unmarked) [131204-L2] | 12.9 |
| C=CCC1(C(C)CCC)C(=O)NC(=O)NC1=O (centres unmarked) | 11.2 |
| CC1(C)O[C@]2(C)CC[C@H]1CC2 | 17.9 |
| CN/C(=C\[N+](=O)[O-])NCCSCc1ccc(CN(C)C)o1 | 68.1 |
| CO/N=C(\C(=O)N[C@@H]1C(=O)N2C(C(=O)O)=C(COC(N)=O)CS[C@H]12)c1ccco1 | 11.5 |
| CC(=O)OCC(=O)[C@@]1(O)CCC2C3CCC4=CC(=O)CC[C@]4(C)C3[C@@H](O)C[C@@]21C (some centres unmarked) | 33.3 |
| Cc1cc2nc3c(=O)[nH]c(=O)nc-3n(C[C@H](O)[C@H](O)[C@H](O)CO)c2cc1C | 14.9 |
| N=C(N)N | 14.8 |
| O=c1c2ccccc2[se]n1-c1ccccc1 | 19.3 |
| COc1ccc2[nH]c(S(=O)Cc3ncc(C)c(OC)c3C)nc2c1 (centres unmarked) [255785-L6] | 24.6 |
| C=CCCCCCCCCC(=O)O [735790-L3] | 30.5 |
| Nc1c2c(nc3ccccc13)CCCC2 | 30.5 |
| CC(C)/N=C(N)/N=C(\N)Nc1ccc(Cl)cc1 [131550-L3] | 10.7 |
| CC(C)c1nc(N(C)S(C)(=O)=O)nc(-c2ccc(F)cc2)c1/C=C/[C@@H](O)C[C@@H](O)CC(=O)O | 35.4 |
| COc1ccc(-n2nc(CCC(=O)N(C)O)cc2-c2ccc(Cl)cc2)cc1 | 16 |
| Cc1nnc(SCC2=C(C(=O)O)N3C(=O)[C@@H](NC(=O)Cn4cnnn4)[C@H]3SC2)s1 | 10.9 |
| Nc1ccc(S(=O)(=O)O)cc1 | 31.3 |
| N=C(NCCCCCCNC(=N)NC(=N)Nc1ccc(Cl)cc1)NC(=N)Nc1ccc(Cl)cc1 | 63.6 |
| CCN(C)C(=O)Oc1cccc([C@H](C)N(C)C)c1 [756883-L2] | 25.9 |
| CC(C)/N=C(N)/N=C(\N)Nc1ccc(Cl)cc1 [131550-L2] | 9.42 |

| SMILES | % Inhibition [%] |
| --- | --- |
| OCCN1CCN(CCCN2c3ccccc3Sc3ccc(Cl)cc32)CC1 | 33.5 |
| C1N2CN3CN1CN(C2)C3 | 25.9 |
| Cc1nccn1CC1CCc2c(c3ccccc3n2C)C1=O (centres unmarked) | 16.2 |
| COc1ccc2c(c1)N(C[C@H](C)CN(C)C)c1ccccc1S2 | 2.52 |
| C/C=C(/C)C(=O)O[C@@H]1[C@H](OC(C)=O)[C@@]2(CO)C(CC1(C)C)C1=CCC3[C@@]4(C)CC[C@H](O[C@@H]5O[C@H](C(=O)O)[C@@H](O[C@@H]6O[C@H](CO)[C@@H](O)[C@H](O)[C@H]6O)[C@H](O)[C@H]5O[C@@H]5O[C@H](CO)[C@@H](O)[C@H](O)[C@H]5O)[C@](C)(CO)C4CC[C@@]3(C)[C@]1(C)C[C@H]2O (some centres unmarked) | 3.82 |
| CN(C)c1ccc(C(=C2C=CC(=[N+](C)C)C=C2)c2ccc(N(C)C)cc2)cc1 | 61.7 |
| S=P(N1CC1)(N1CC1)N1CC1 | 27.8 |
| Cc1cccc(C)c1NC1=NCCCS1 | 8.96 |
| Clc1ccccc1CN1CCc2sccc2C1 | 30.2 |
| CCCCC(F)(F)[C@@]1(O)CC[C@H]2[C@@H](CC(=O)[C@@H]2CCCCCCC(=O)O)O1 | 20.6 |
| CN1C2CCC1CC(OC(=O)[C@H](CO)c1ccccc1)C2 (some centres unmarked) | 23 |
| CC(C)(C)NC[C@H](O)COc1nsnc1N1CCOCC1 | -3.01 |
| CCN(CC)C(=O)C1CN2CCc3cc(OC)c(OC)cc3C2CC1OC(C)=O (centres unmarked) | 18.9 |
| CN(C)CCOC(c1ccc(Cl)cc1)c1ccccn1 (centres unmarked) | 7.85 |
| CCCCCCOC(=O)/N=C(\N)c1ccc(NCc2nc3cc(C(=O)N(CCC(=O)OCC)c4ccccn4)ccc3n2C)cc1 [756753-L2] | 20.4 |
| CC(=O)OCC(=O)[C@@]1(O)CCC2C3CCC4=CC(=O)C=C[C@]4(C)[C@@]3(F)[C@@H](O)C[C@@]21C (some centres unmarked) | 15.9 |
| O=C1NCCN1CCN1CCC(c2cn(-c3ccc(F)cc3)c3ccc(Cl)cc23)CC1 | 23.8 |
| C#C[C@]1(OC(C)=O)CCC2C3CCC4=C/C(=N/O)CCC4C3CC[C@@]21CC (some centres unmarked) | 19.6 |
| O=C(O)[C@H](CC(=O)N1C[C@H]2CCCC[C@H]2C1)Cc1ccccc1 | 22.1 |
| CN1[C@@H]2C[C@@H](OC(=O)[C@H](CO)c3ccccc3)C[C@H]1[C@@H]1O[C@@H]12 | 20.7 |
| C=CC[C@]1(O)CC[C@H]2[C@@H]3CCC4=CCCC[C@@H]4[C@H]3CC[C@@]21C | 5.59 |
| C[C@]12CCC3c4ccc(OS(=O)(=O)O)cc4CCC3C1CCC2=O (some centres unmarked) | -1.63 |
| CO/N=C(\C(=O)NC1C(=O)N2C(C(=O)OCOC(=O)C(C)(C)C)=C(/C=C\c3scnc3C)CSC12)c1csc(N)n1 (centres unmarked) | -4.68 |
| CO[C@H]1O[C@@H]2O[C@@]3(C)CC[C@H]4[C@H](C)CC[C@@H]([C@H]1C)[C@@]24OO3 | 48.7 |
| C=CCN1CC[C@]23c4c5ccc(O)c4OC2C(=O)CC[C@@]3(O)[C@H]1C5 (some centres unmarked) | 29.3 |

Source: paper PMC6212833
